About 8,800 targets were measured; listed, in parts, are those with a hit and a random draw of the rest. About 0.5% of all pairs of compound and target were hits.
How the values were obtained:
Assay in all cases: log2 fold change, soluble protein after heating vs DMSO (PISA); higher = thermal stabilisation; K562 lysate, 10 uM; active = over 0.2 and 3.5 SD of the protein, either way, in both replicates (recomputed)
[1] = compound: CS(=O)(=O)CCNCc1ccc(-c2ccc3ncnc(Nc4ccc(OCc5cccc(F)c5)c(Cl)c4)c3c2)o1 [lapatinib]
In short: (§1)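 Dounce homogenisation of K562 pellets in PBS pH 7.4 with 1 mM MgCl2 produced a crude extract, used at 1 mg/mL protein. Exposure to 10 μM compound lasted 30 min, and aliquots were then heated for 3 min across 48°C-58°C, pooled and brought to 0.5% NP-40 at 4°C. The supernatant after 21,000xg for 90 min was quantified by TMTpro 16plex LC-MS/MS with channel sums equalised. Duplicate values are given as log-two fold change in thermal stability relative to solvent controls.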

[2] = compound: CS(=O)(=O)N1CCN(Cc2cc3nc(-c4cccc5[nH]ncc45)nc(N4CCOCC4)c3s2)CC1 [pictilisib]
In short: as §1

[3] = compound: C[C@@H](Oc1cc(-c2cnn(C3CCNCC3)c2)cnc1N)c1c(Cl)ccc(F)c1Cl [crizotinib]
In short: as §1

[4] = compound: C[C@H](C1=CC=C(C=C1)C(=O)NC2=C3C=CNC3=NC=C2)N
In short: as §1

[5] = compound: C[C@H](Nc1ncnc2nc[nH]c12)c1cc2cccc(Cl)c2c(=O)n1-c1ccccc1 [duvelisib]
In short: as §1

[6] = compound: Cc1cc(Nc2cc(CN3CCOCC3)c3nc(C)c(Cc4ccc(Cl)cc4F)n3n2)n[nH]1 [gandotinib]
In short: as §1

[7] = compound: Cc1cc(Nc2cc(N3CCN(C)CC3)nc(Sc3ccc(NC(=O)C4CC4)cc3)n2)n[nH]1 [tozasertib]
In short: as §1

[8] = compound: Cc1ccc(-n2nc(C(C)(C)C)cc2NC(=O)Nc2ccc(OCCN3CCOCC3)c3ccccc23)cc1 [doramapimod]
In short: as §1

[9] = compound: Cc1ccc(NC(=O)c2ccc(CN3CC[C@H](N(C)C)C3)c(C(F)(F)F)c2)cc1Nc1nccc(-c2cncnc2)n1 [bafetinib]
In short: as §1

[10] = compound: Cc1cccc(CC(=O)N2CCc3c2ccc(-c2cn(C)c4ncnc(N)c24)c3F)n1
In short: as §1

Measured: log2 fold change

RNF113A (UniProt O15541)
Sequence of UniProt O15541 (O15541 whole entry, looked up): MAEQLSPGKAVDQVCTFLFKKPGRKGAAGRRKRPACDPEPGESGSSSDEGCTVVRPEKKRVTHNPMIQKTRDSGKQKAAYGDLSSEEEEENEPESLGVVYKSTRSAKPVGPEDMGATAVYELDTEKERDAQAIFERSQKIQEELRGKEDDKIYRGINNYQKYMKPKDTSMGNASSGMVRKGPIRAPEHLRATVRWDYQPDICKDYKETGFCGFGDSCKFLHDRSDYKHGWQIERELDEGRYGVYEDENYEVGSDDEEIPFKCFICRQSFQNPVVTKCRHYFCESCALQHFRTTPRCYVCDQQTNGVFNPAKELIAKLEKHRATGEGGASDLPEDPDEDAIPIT
inactive: [1] 0.012 | [2] 0.021 | [3] 0.024 | [4] -0.072 | [5] -0.009 | [6] 0.068 | [7] 0.002 | [8] 0.016 | [9] 0 | [10] 0.034

RPS6KB1 (UniProt P23443)
inactive: [1] 0.009 | [2] 0.075 | [3] 0.16 | [4] -0.104 | [5] 0.001 | [6] 0.051 | [7] 0.022 | [8] -0.05 | [9] 0.006 | [10] 0.177

SAR1B (UniProt Q9Y6B6)
inactive: [1] 0.122 | [2] 0.036 | [3] -0.056 | [4] -0.031 | [5] 0.004 | [7] -0.005 | [9] -0.079 | [10] 0.08
active: [6] 0.44 | [8] 0.578

SESN2 (UniProt P58004)
inactive: [1] -0.085 | [2] -0.047 | [3] -0.042 | [4] 0.041 | [5] 0.047 | [6] 0.038 | [7] -0.006 | [8] -0.031 | [9] -0.15 | [10] 0.003

RMC1 (UniProt Q96DM3)
inactive: [1] -0.036 | [2] -0.011 | [3] -0.013 | [4] -0.029 | [5] 0.024 | [6] -0.051 | [7] -0.056 | [8] 0.012 | [9] -0.062 | [10] 0.035

S100A11 (UniProt P31949)
Sequence of UniProt P31949 (P31949 whole entry, looked up): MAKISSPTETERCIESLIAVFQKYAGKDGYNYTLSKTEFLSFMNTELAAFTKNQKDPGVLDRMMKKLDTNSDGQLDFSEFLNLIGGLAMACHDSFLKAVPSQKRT
inactive: [1] 0.105 | [2] 0.006 | [3] 0.02 | [4] 0.097 | [5] 0.052 | [6] -0.042 | [7] -0.043 | [8] 0.003 | [9] -0.039 | [10] -0.032

RPS9 (UniProt P46781)
active: [4] 0.244
inactive: [1] -0.012 | [2] 0.009 | [3] 0.061 | [5] 0.006 | [6] -0.087 | [7] 0.016 | [8] -0.023 | [9] 0.034 | [10] -0.07

RBM8A (UniProt Q9Y5S9)
active: [4] 0.277
inactive: [1] 0.01 | [2] 0.017 | [3] 0.135 | [5] -0.014 | [6] -0.209 | [7] 0.06 | [8] -0.038 | [9] -0.017 | [10] -0.2

RPS29 (UniProt P62273)
active: [4] 0.793
inactive: [1] -0.024 | [2] 0.03 | [3] 0.054 | [5] -0.02 | [6] -0.202 | [7] -0.128 | [8] -0.105 | [9] 0.205 | [10] -0.315

RNASEH2B, A0A1B0GUE7
inactive: [1] -0.128

SCO2 (UniProt O43819)
Sequence of UniProt O43819 (O43819 whole entry, looked up): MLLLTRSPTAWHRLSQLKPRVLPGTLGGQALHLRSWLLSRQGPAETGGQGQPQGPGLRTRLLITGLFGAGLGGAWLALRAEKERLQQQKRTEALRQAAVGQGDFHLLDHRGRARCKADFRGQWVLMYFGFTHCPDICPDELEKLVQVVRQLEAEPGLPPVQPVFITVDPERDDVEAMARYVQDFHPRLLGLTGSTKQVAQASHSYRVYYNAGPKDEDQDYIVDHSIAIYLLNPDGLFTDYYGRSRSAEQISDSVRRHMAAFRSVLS
inactive: [1] 0.118 | [2] -0.057 | [3] 0.026 | [4] -0.163 | [5] 0.092 | [6] 0.048 | [7] -0.007 | [8] 0.002 | [9] 0.029 | [10] 0.101

RYR1 (UniProt P21817)
inactive: [1] 0.028 | [2] -0.048 | [3] -0.229 | [4] -0.017 | [5] -0.032 | [6] -0.027 | [7] 0.04 | [8] 0.112 | [9] -0.13 | [10] 0.016

RABGGTB (UniProt P53611)
inactive: [1] -0.02 | [2] 0.006 | [3] -0.031 | [4] 0.135 | [5] 0.043 | [6] -0.051 | [7] -0.023 | [8] 0.016 | [9] -0.087 | [10] 0.028

RBBP7 isoform 2 (UniProt Q16576)
Sequence of UniProt Q16576 (Q16576 whole entry, looked up): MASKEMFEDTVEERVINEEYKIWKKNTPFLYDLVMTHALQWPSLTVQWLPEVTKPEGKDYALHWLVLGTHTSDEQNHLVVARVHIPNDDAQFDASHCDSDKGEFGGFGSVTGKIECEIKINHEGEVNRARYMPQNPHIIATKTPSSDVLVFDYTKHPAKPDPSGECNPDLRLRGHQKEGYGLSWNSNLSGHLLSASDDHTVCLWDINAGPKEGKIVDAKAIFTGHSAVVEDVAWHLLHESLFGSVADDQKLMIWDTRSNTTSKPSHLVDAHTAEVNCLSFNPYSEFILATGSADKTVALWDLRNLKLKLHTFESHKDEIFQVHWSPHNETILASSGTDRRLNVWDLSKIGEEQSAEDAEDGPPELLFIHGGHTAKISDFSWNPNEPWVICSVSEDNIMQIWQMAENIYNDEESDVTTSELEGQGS
inactive: [1] 0.002 | [2] 0.027 | [3] 0.008 | [4] -0.213 | [5] 0.025 | [6] 0.019 | [7] 0.017 | [8] 0.035 | [9] 0.018 | [10] -0.011

RCOR3 isoform 3 (UniProt Q9P2K3)
inactive: [1] 0.016 | [2] 0.023 | [3] 0.011 | [4] 0.014 | [5] -0.029 | [6] -0.024 | [7] 0.009 | [8] -0.048 | [9] -0.035 | [10] 0.004

QRSL1 (UniProt Q9H0R6)
inactive: [1] 0.038 | [2] 0.044 | [3] 0.031 | [4] 0.105 | [5] 0.044 | [6] -0.04 | [7] 0.044 | [8] 0.003 | [9] -0.227 | [10] -0.022

RXRB isoform 3 (UniProt P28702)
Sequence of UniProt P28702 (P28702 whole entry, looked up): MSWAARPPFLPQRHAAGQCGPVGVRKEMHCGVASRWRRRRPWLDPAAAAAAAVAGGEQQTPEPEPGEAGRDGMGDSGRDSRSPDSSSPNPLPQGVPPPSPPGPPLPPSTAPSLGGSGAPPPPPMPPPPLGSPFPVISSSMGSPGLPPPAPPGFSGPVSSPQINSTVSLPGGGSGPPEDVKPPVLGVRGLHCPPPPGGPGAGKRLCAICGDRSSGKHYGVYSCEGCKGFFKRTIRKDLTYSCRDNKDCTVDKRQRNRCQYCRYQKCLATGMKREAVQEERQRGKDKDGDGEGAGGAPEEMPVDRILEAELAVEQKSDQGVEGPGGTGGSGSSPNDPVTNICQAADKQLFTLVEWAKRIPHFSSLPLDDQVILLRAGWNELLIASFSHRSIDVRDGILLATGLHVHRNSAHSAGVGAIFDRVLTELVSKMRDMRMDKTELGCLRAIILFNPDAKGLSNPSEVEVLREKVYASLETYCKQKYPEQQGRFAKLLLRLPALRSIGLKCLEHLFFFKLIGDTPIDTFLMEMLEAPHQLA
inactive: [1] 0.085 | [2] -0.096 | [3] -0.011 | [4] 0.046 | [5] -0.051 | [6] -0.074 | [7] 0.006 | [8] -0.091 | [9] -0.11 | [10] 0.023

SEC61G (UniProt P60059)
Sequence of UniProt P60059 (P60059 whole entry, looked up): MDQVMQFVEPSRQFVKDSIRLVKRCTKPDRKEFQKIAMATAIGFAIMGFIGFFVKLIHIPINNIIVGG
active: [6] 0.46
inactive: [1] -0.094 | [2] 0.139 | [3] 0.209 | [4] -0.331 | [5] 0.105 | [7] -0.168 | [8] 0.098 | [9] -0.192 | [10] 0.338

RAD50 isoform 2 (UniProt Q92878)
Sequence of UniProt Q92878 (Q92878 whole entry, looked up): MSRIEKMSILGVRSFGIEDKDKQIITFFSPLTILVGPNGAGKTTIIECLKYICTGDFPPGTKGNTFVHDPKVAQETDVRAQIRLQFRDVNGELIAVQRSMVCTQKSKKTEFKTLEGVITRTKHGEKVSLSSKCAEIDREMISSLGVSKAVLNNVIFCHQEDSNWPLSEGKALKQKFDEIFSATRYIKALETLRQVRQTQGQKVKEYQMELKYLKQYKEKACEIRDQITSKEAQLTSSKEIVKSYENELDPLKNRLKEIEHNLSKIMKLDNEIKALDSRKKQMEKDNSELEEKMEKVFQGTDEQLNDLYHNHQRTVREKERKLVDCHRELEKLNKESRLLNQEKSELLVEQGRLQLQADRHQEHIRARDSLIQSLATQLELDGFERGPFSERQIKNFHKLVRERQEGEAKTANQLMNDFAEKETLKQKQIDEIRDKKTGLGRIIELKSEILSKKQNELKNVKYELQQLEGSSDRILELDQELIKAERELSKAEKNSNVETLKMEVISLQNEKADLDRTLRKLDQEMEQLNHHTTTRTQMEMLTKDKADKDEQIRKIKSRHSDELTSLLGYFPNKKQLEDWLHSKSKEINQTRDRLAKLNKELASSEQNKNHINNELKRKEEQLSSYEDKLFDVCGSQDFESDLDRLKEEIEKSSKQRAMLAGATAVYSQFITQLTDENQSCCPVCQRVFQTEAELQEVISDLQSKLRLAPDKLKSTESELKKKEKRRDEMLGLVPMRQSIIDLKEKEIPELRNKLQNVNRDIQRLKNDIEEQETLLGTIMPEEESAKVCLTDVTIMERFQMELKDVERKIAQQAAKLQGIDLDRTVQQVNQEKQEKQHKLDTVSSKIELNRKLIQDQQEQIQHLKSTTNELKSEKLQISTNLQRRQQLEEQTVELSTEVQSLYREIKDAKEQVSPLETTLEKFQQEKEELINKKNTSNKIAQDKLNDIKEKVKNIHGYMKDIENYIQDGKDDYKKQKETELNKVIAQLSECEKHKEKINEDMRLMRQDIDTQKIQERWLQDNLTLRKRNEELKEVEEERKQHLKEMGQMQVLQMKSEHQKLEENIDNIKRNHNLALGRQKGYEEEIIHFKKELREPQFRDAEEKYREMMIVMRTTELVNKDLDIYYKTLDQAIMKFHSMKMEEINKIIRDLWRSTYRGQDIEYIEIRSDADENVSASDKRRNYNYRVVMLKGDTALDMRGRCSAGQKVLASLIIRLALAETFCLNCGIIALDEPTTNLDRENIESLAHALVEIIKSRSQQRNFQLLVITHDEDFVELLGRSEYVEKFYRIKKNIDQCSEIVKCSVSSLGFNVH
inactive: [1] -0.012 | [2] -0.001 | [3] -0.025 | [4] 0.007 | [5] -0.019 | [6] -0.07 | [7] 0.011 | [8] -0.003 | [9] -0.004 | [10] 0.006

RABL3 (UniProt Q5HYI8)
inactive: [1] 0.036 | [2] -0.028 | [3] -0.102 | [4] -0.017 | [5] 0.198 | [6] -0.097 | [7] -0.003 | [8] 0.085 | [9] -0.05 | [10] 0.031

RNF40 (UniProt O75150)
inactive: [1] -0.019 | [2] -0.005 | [3] -0.01 | [4] -0.011 | [5] -0.001 | [6] -0.048 | [7] -0.002 | [8] 0.002 | [9] 0.01 | [10] 0.03

RINT1 (UniProt Q6NUQ1)
Sequence of UniProt Q6NUQ1 (Q6NUQ1 whole entry, looked up): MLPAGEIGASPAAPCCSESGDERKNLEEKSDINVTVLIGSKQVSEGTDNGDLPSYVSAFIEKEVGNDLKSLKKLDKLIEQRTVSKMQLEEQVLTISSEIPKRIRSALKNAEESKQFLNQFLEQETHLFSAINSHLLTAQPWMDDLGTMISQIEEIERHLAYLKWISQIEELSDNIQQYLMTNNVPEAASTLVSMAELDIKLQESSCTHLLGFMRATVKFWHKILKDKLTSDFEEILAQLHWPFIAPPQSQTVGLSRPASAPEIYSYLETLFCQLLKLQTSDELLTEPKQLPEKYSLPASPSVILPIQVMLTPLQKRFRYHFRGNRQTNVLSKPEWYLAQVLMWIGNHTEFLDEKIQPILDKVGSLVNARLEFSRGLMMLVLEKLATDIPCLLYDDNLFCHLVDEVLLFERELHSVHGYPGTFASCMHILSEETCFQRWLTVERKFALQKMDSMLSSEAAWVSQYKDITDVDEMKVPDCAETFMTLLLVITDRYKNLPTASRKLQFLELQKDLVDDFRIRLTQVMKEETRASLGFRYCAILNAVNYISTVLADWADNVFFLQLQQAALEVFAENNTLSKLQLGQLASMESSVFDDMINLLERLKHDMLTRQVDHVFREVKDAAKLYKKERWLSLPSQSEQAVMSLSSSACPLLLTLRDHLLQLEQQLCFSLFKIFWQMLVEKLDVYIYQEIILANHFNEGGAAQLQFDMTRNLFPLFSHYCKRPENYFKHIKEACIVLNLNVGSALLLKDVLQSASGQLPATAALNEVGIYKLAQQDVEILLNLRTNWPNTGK
inactive: [1] -0.069 | [2] -0.065 | [3] -0.06 | [4] -0.058 | [5] 0.046 | [6] -0.039 | [7] 0.025 | [8] 0.069 | [9] -0.058 | [10] 0.132

RFC2 (UniProt P35250)
Sequence of UniProt P35250 (P35250 whole entry, looked up): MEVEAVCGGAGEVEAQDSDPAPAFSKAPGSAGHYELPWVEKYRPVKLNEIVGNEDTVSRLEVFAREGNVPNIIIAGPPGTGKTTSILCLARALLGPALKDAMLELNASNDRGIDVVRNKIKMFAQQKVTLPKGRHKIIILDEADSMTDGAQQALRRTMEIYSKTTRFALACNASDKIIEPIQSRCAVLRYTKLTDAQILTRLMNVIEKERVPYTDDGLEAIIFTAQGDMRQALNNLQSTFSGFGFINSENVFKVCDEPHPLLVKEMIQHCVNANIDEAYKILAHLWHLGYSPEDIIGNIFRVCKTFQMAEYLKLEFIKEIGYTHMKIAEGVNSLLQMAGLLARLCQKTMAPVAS
inactive: [1] -0.004 | [2] 0.015 | [3] -0.046 | [4] -0.025 | [5] 0.025 | [6] -0.007 | [7] 0.005 | [8] 0.042 | [9] -0.074 | [10] 0.041

RABEPK (UniProt Q7Z6M1)
Sequence of UniProt Q7Z6M1 (Q7Z6M1 whole entry, looked up): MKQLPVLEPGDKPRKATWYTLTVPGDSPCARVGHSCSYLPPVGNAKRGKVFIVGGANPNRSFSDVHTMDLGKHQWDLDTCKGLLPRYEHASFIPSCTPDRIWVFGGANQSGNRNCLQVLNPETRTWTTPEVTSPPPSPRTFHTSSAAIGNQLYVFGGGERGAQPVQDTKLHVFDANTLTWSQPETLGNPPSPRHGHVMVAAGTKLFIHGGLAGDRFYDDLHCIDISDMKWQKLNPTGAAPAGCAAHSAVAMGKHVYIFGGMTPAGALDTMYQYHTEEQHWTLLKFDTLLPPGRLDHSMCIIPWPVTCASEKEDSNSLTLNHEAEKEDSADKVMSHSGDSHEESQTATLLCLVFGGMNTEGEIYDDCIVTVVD
inactive: [1] 0.003 | [2] -0.016 | [3] -0.008 | [4] -0.069 | [5] 0.018 | [6] 0.007 | [7] -0.033 | [8] 0.005 | [9] 0.024 | [10] 0.04

RAB3IL1 (UniProt Q8TBN0)
Sequence of UniProt Q8TBN0 (Q8TBN0 whole entry, looked up): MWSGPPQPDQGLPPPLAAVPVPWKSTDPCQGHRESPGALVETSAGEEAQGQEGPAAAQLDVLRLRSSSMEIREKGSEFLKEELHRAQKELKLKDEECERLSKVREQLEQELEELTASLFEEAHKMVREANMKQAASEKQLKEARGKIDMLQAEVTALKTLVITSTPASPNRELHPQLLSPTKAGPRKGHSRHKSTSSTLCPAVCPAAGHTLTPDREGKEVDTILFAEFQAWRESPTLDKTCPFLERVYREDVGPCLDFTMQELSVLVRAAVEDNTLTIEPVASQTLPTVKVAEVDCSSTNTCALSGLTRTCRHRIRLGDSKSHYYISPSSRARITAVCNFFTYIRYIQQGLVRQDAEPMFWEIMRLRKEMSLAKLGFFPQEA
inactive: [1] -0.002 | [2] -0.034 | [3] -0.023 | [4] 0 | [5] -0.003 | [6] -0.014 | [7] -0.004 | [8] -0.012 | [9] 0.006 | [10] -0.02

SAMHD1 (UniProt Q9Y3Z3)
inactive: [1] 0.02 | [2] -0.071 | [3] -0.033 | [4] -0.038 | [5] 0.013 | [6] -0.029 | [7] 0.032 | [8] -0.005 | [9] -0.071 | [10] 0.028

RHAG (UniProt Q02094)
active: [4] -0.381
inactive: [1] -0.046 | [2] -0.002 | [3] -0.038 | [5] 0.113 | [6] 0.07 | [7] 0.05 | [8] 0.032 | [9] 0.004 | [10] 0.184

RNASEL (UniProt Q05823)
inactive: [1] -0.034 | [2] -0.076 | [3] -0.04 | [4] -0.011 | [5] 0.007 | [6] -0.068 | [7] -0.014 | [8] -0.007 | [9] -0.018 | [10] -0.013

RFC5 (UniProt P40937)
inactive: [1] 0.007 | [2] -0.058 | [3] -0.056 | [4] -0.047 | [5] 0.016 | [6] -0.068 | [7] 0.018 | [8] 0.026 | [9] -0.039 | [10] 0.018

RPL31 (UniProt P62899)
inactive: [1] -0.01 | [2] 0.009 | [3] 0.016 | [4] -0.006 | [5] 0.004 | [6] 0.005 | [7] -0.006 | [8] -0.041 | [9] -0.023 | [10] 0.029
